{
  "source": "the supplement of paper PMC6411743",
  "note": "± gives the standard deviation of the averaged measurements. Targets with the largest changes are over-represented here; the source holds about 6,500 in all.",
  "data": [
    {"compound": "Nc1ncnc2c1ncn2[C@@H]1O[C@H](COP(=O)(O)OP(=O)(O)OP(=O)(O)O)[C@@H](O)[C@H]1O [adenosine triphosphate]", "experiment": "NP40-soluble protein abundance relative to vehicle (solubility fold change) (ratio); higher = more soluble protein in presence of ATP", "conditions": "concentration: 1mM", "outline": "(§1)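 Jurkat crude lysate prepared with a Dounce homogeniser was treated at eight concentrations spanning 0.1 to 10 mM, 10 min at room temperature then 3 min at 37 °C. Solubilisation with 0.8% NP40 and benzonase and ultracentrifugation preceded TMT labelling of the supernatant for LC-MS/MS. Fold change against the detergent-processed vehicle was determined per replicate from vsn-normalised intensities, across three independent experiments.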", "values": [
      {"target": "UniProt Q14643|Q14643-2|Q14643-5", "sequence (Q14643 whole entry)": "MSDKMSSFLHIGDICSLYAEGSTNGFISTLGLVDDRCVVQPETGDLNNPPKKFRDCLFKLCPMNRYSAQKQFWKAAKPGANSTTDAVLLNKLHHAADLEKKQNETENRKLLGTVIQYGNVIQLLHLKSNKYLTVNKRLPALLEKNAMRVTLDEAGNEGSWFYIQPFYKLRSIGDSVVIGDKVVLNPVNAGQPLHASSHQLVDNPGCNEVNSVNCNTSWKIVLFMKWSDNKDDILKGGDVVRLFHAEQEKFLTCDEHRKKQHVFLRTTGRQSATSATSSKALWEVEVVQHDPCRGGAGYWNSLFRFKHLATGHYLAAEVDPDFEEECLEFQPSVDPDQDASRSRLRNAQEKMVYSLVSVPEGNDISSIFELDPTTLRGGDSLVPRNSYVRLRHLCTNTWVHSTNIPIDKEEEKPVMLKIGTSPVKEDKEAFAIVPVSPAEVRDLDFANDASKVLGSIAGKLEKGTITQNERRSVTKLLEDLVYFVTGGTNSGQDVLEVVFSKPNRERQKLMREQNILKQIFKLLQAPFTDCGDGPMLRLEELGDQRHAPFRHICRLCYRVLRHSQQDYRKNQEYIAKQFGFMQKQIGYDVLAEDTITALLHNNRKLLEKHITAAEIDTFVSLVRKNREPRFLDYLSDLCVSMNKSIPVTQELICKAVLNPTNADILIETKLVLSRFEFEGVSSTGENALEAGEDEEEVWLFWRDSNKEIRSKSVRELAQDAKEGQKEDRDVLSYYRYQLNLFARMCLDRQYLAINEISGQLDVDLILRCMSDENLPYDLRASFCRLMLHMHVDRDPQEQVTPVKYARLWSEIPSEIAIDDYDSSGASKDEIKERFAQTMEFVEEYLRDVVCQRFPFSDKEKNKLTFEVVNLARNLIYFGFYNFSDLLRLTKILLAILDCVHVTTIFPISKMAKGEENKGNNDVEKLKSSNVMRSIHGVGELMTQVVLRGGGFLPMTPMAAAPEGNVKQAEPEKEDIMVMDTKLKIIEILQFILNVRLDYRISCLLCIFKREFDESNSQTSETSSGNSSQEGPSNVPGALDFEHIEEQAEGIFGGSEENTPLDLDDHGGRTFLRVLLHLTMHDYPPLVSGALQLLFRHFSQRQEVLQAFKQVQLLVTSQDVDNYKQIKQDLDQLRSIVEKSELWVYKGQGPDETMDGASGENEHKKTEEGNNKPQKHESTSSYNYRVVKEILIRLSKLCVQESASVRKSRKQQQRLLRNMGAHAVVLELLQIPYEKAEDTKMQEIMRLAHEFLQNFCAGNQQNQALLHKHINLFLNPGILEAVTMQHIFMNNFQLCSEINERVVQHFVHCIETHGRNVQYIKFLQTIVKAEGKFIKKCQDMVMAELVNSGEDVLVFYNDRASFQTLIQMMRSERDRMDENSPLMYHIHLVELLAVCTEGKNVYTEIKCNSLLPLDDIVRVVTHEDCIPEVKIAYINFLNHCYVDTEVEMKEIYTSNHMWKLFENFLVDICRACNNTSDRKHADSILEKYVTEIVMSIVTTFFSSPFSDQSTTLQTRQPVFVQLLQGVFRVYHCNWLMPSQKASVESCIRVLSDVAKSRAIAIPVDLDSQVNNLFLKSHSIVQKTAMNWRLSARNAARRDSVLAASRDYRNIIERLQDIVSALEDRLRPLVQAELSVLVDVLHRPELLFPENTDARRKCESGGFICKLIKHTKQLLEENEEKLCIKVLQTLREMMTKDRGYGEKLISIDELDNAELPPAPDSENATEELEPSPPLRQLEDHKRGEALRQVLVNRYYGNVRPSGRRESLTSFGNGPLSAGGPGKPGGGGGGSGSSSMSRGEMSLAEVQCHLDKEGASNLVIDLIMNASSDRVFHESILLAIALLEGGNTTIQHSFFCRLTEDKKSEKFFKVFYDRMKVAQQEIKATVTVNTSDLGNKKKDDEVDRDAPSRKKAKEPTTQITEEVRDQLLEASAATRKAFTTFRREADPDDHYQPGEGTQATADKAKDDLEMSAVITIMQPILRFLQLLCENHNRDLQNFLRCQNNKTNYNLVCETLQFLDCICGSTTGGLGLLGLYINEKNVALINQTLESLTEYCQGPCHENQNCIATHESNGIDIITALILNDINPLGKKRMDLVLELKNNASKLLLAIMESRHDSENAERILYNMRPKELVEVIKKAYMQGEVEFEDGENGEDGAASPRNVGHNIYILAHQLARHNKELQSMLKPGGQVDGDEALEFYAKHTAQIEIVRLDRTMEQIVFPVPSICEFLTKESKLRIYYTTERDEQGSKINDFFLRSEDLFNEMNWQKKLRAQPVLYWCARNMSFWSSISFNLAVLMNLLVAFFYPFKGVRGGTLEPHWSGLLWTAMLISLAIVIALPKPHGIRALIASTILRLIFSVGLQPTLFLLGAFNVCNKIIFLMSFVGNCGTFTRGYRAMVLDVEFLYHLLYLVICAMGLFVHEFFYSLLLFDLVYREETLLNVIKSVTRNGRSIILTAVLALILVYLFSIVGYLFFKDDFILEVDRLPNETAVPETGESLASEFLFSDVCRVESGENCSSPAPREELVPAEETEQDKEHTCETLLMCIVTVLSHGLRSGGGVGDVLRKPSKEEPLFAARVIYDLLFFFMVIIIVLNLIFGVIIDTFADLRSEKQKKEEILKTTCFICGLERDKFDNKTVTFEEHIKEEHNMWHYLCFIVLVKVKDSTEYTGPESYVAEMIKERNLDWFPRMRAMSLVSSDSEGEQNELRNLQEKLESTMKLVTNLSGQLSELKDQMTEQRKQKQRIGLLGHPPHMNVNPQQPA", "NP40-soluble protein abundance": "1.05 ± 0.071"},
      {"target": "UniProt Q0VDD8-4", "NP40-soluble protein abundance": "0.837 ± 0.098"},
      {"target": "TBC1D25 (UniProt Q3MII6)", "sequence (Q3MII6 whole entry)": "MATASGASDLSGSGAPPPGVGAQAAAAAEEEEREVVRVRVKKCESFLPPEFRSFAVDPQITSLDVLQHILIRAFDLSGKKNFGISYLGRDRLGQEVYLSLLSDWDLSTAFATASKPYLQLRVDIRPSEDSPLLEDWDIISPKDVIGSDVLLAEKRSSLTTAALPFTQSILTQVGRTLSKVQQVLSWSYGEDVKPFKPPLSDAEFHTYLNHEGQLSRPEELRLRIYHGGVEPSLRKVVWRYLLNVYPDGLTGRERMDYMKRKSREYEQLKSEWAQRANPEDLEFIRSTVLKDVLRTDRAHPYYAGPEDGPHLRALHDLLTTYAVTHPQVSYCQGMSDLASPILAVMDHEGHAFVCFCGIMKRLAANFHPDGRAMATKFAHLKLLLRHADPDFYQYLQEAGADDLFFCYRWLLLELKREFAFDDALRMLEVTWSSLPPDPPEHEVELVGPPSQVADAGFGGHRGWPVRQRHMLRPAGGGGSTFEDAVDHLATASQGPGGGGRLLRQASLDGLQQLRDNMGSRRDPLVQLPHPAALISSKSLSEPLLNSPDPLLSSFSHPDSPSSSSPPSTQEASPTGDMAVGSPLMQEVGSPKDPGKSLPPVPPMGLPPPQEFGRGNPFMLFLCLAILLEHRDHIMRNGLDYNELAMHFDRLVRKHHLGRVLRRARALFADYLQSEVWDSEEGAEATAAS", "NP40-soluble protein abundance": "0.982 ± 0.059"},
      {"target": "UniProt Q8IWZ8", "sequence (Q8IWZ8 whole entry)": "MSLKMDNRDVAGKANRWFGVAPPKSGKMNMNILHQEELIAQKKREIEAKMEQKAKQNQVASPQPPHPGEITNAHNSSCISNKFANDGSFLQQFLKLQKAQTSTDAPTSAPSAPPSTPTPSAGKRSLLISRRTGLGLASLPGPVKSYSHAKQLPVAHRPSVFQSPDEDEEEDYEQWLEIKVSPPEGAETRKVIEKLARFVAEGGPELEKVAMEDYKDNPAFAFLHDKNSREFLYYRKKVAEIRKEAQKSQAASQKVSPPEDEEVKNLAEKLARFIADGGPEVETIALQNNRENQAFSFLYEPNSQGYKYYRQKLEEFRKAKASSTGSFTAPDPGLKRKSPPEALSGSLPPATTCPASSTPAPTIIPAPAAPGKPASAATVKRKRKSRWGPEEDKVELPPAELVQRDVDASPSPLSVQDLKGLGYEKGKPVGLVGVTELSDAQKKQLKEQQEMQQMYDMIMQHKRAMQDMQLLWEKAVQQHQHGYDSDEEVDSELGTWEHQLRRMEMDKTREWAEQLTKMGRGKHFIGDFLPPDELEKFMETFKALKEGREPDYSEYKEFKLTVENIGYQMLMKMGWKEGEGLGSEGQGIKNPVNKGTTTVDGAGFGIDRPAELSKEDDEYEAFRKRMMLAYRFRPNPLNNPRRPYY", "NP40-soluble protein abundance": "1.03 ± 0.036"},
      {"target": "SF3B3 (UniProt Q15393)", "NP40-soluble protein abundance": "1.12 ± 0.072"}
    ]},
    {"compound": "Nc1ncnc2c1ncn2[C@@H]1O[C@H](COP(=O)(O)OP(=O)(O)OP(=O)(O)O)[C@@H](O)[C@H]1O [adenosine triphosphate]", "experiment": "NP40-soluble protein abundance relative to vehicle (solubility fold change) (ratio); higher = more soluble protein in presence of ATP", "conditions": "concentration: 2mM", "outline": "as §1", "values": [
      {"target": "UniProt Q13137|Q13137-3|Q13137-4|Q13137-5|H0YBP4", "NP40-soluble protein abundance": "0.968 ± 0.032"},
      {"target": "UniProt Q14498|Q14498-2", "NP40-soluble protein abundance": "1.72 ± 0.12"},
      {"target": "UniProt Q8N684|Q8N684-2|Q8N684-3", "NP40-soluble protein abundance": "1.61 ± 0.016"},
      {"target": "CIRBP (UniProt Q14011)", "NP40-soluble protein abundance": "1.02 ± 0.029"},
      {"target": "GSPT2 (UniProt Q8IYD1)", "NP40-soluble protein abundance": "1.023 ± 0.0095"},
      {"target": "EFTUD2 (UniProt Q15029)", "NP40-soluble protein abundance": "1.16 ± 0.047"},
      {"target": "UniProt Q12872|Q12872-2", "sequence (Q12872 whole entry)": "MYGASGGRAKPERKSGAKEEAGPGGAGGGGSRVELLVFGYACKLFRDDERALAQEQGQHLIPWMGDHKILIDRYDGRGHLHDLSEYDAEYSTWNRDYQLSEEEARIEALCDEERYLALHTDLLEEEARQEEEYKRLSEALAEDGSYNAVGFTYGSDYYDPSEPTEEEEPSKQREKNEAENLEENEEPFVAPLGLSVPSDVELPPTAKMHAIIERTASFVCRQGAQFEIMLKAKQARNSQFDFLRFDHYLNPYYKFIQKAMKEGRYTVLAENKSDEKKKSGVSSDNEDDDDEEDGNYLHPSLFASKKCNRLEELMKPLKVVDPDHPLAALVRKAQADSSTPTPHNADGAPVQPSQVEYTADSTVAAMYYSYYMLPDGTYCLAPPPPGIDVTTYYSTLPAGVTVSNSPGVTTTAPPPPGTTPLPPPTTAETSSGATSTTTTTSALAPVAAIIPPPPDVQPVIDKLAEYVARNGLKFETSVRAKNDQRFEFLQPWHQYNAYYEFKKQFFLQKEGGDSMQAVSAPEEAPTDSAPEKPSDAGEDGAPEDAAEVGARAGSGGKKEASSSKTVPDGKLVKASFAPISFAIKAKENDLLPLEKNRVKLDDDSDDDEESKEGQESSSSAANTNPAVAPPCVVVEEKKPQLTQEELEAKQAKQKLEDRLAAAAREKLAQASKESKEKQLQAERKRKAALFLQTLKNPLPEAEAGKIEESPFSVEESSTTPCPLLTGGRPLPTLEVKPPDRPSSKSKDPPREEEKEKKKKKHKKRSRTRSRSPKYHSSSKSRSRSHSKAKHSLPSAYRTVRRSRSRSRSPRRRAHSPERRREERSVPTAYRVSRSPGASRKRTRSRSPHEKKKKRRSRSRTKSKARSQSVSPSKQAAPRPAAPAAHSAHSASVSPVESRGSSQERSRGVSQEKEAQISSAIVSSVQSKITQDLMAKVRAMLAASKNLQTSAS", "NP40-soluble protein abundance": "1.33 ± 0.049"},
      {"target": "UniProt Q8WUY8|M0R1E3", "NP40-soluble protein abundance": "1.049 ± 0.0036"},
      {"target": "PRPF4B (UniProt Q13523)", "NP40-soluble protein abundance": "1.329 ± 0.011"},
      {"target": "UniProt Q6PK18|Q6PK18-2", "NP40-soluble protein abundance": "1.06 ± 0.061"},
      {"target": "UniProt Q13761|Q13761-2", "NP40-soluble protein abundance": "1.18 ± 0.35"},
      {"target": "DCUN1D3 (UniProt Q8IWE4)", "NP40-soluble protein abundance": "0.949 ± 0.049"},
      {"target": "UniProt Q14677|Q14677-3", "NP40-soluble protein abundance": "1.05 ± 0.02"},
      {"target": "UniProt Q14155-1", "NP40-soluble protein abundance": "0.9849 ± 0.0056"},
      {"target": "UniProt Q8NCU8-2", "NP40-soluble protein abundance": "0.822 ± 0.086"},
      {"target": "DHX9 (UniProt Q08211)", "NP40-soluble protein abundance": "1.29 ± 0.043"},
      {"target": "UniProt Q16630|Q16630-2", "NP40-soluble protein abundance": "2.68 ± 0.27"},
      {"target": "UniProt Q7Z5G4|Q7Z5G4-3", "NP40-soluble protein abundance": "0.914 ± 0.015"},
      {"target": "DDX60 (UniProt Q8IY21)", "NP40-soluble protein abundance": "1.27 ± 0.093"},
      {"target": "ZNF672 (UniProt Q499Z4)", "NP40-soluble protein abundance": "1.07 ± 0.0039"},
      {"target": "NFX1 (UniProt Q12986)", "NP40-soluble protein abundance": "1.21 ± 0.042"},
      {"target": "UniProt Q6KCM7-2|Q6KCM7-3|Q6KCM7|Q6KCM7-4|Q6KCM7-5", "NP40-soluble protein abundance": "0.884 ± 0.061"},
      {"target": "LARP1 (UniProt Q6PKG0)", "NP40-soluble protein abundance": "0.988 ± 0.065"},
      {"target": "UniProt Q8IZ81|D6RBS5", "NP40-soluble protein abundance": "0.966 ± 0.089"},
      {"target": "UniProt Q13642-1|Q13642-4|Q13642-5", "NP40-soluble protein abundance": "0.968 ± 0.11"},
      {"target": "UniProt Q641Q2|F8W7U3|Q641Q2-2", "NP40-soluble protein abundance": "0.9815 ± 0.0096"},
      {"target": "FLCN (UniProt Q8NFG4)", "NP40-soluble protein abundance": "1 ± 0.037"},
      {"target": "UniProt Q13243", "NP40-soluble protein abundance": "1.63 ± 0.088"},
      {"target": "UniProt Q14643|Q14643-2|Q14643-5", "NP40-soluble protein abundance": "0.999 ± 0.065"},
      {"target": "UniProt Q0VDD8-4", "NP40-soluble protein abundance": "0.884 ± 0.028"},
      {"target": "TBC1D25 (UniProt Q3MII6)", "NP40-soluble protein abundance": "1.04 ± 0.11"},
      {"target": "UniProt Q8IWZ8", "NP40-soluble protein abundance": "1.05 ± 0.037"},
      {"target": "SF3B3 (UniProt Q15393)", "NP40-soluble protein abundance": "1.11 ± 0.052"}
    ]},
    {"compound": "Nc1ncnc2c1ncn2[C@@H]1O[C@H](COP(=O)(O)OP(=O)(O)OP(=O)(O)O)[C@@H](O)[C@H]1O [adenosine triphosphate]", "experiment": "NP40-soluble protein abundance relative to vehicle (solubility fold change) (ratio); higher = more soluble protein in presence of ATP", "conditions": "concentration: 4mM", "outline": "as §1", "values": [
      {"target": "UniProt Q13137|Q13137-3|Q13137-4|Q13137-5|H0YBP4", "NP40-soluble protein abundance": "0.9319 ± 0.0066"},
      {"target": "UniProt Q14498|Q14498-2", "NP40-soluble protein abundance": "1.84 ± 0.12"},
      {"target": "UniProt Q8N684|Q8N684-2|Q8N684-3", "NP40-soluble protein abundance": "1.75 ± 0.065"},
      {"target": "CIRBP (UniProt Q14011)", "NP40-soluble protein abundance": "1.04 ± 0.033"},
      {"target": "GSPT2 (UniProt Q8IYD1)", "NP40-soluble protein abundance": "1 ± 0.016"},
      {"target": "EFTUD2 (UniProt Q15029)", "NP40-soluble protein abundance": "1.21 ± 0.047"},
      {"target": "UniProt Q12872|Q12872-2", "NP40-soluble protein abundance": "1.5 ± 0.049"},
      {"target": "UniProt Q8WUY8|M0R1E3", "NP40-soluble protein abundance": "1.13 ± 0.032"},
      {"target": "PRPF4B (UniProt Q13523)", "NP40-soluble protein abundance": "1.46 ± 0.018"},
      {"target": "UniProt Q6PK18|Q6PK18-2", "NP40-soluble protein abundance": "0.955 ± 0.045"},
      {"target": "UniProt Q13761|Q13761-2", "NP40-soluble protein abundance": "1.18 ± 0.3"},
      {"target": "DCUN1D3 (UniProt Q8IWE4)", "NP40-soluble protein abundance": "0.998 ± 0.035"},
      {"target": "UniProt Q14677|Q14677-3", "NP40-soluble protein abundance": "1.04 ± 0.028"},
      {"target": "UniProt Q14155-1", "NP40-soluble protein abundance": "0.97 ± 0.013"},
      {"target": "UniProt Q8NCU8-2", "NP40-soluble protein abundance": "0.826 ± 0.14"},
      {"target": "DHX9 (UniProt Q08211)", "NP40-soluble protein abundance": "1.49 ± 0.03"},
      {"target": "UniProt Q16630|Q16630-2", "NP40-soluble protein abundance": "2.89 ± 0.3"},
      {"target": "UniProt Q7Z5G4|Q7Z5G4-3", "NP40-soluble protein abundance": "0.902 ± 0.019"},
      {"target": "DDX60 (UniProt Q8IY21)", "NP40-soluble protein abundance": "1.66 ± 0.11"},
      {"target": "ZNF672 (UniProt Q499Z4)", "NP40-soluble protein abundance": "1 ± 0.089"},
      {"target": "NFX1 (UniProt Q12986)", "NP40-soluble protein abundance": "1.34 ± 0.041"},
      {"target": "UniProt Q6KCM7-2|Q6KCM7-3|Q6KCM7|Q6KCM7-4|Q6KCM7-5", "NP40-soluble protein abundance": "0.831 ± 0.012"},
      {"target": "LARP1 (UniProt Q6PKG0)", "NP40-soluble protein abundance": "1.06 ± 0.059"},
      {"target": "UniProt Q8IZ81|D6RBS5", "NP40-soluble protein abundance": "0.958 ± 0.094"},
      {"target": "UniProt Q13642-1|Q13642-4|Q13642-5", "NP40-soluble protein abundance": "0.956 ± 0.098"},
      {"target": "UniProt Q641Q2|F8W7U3|Q641Q2-2", "NP40-soluble protein abundance": "0.938 ± 0.033"},
      {"target": "FLCN (UniProt Q8NFG4)", "NP40-soluble protein abundance": "1.05 ± 0.066"},
      {"target": "UniProt Q13243", "NP40-soluble protein abundance": "1.76 ± 0.12"},
      {"target": "UniProt Q14643|Q14643-2|Q14643-5", "NP40-soluble protein abundance": "1 ± 0.041"},
      {"target": "UniProt Q0VDD8-4", "NP40-soluble protein abundance": "0.9026 ± 0.0016"},
      {"target": "TBC1D25 (UniProt Q3MII6)", "NP40-soluble protein abundance": "1.05 ± 0.16"},
      {"target": "UniProt Q8IWZ8", "NP40-soluble protein abundance": "1.08 ± 0.034"},
      {"target": "SF3B3 (UniProt Q15393)", "NP40-soluble protein abundance": "1.15 ± 0.072"}
    ]}
  ]
}
